Results filed as inconclusive are left out. Calls of active or inactive are those of the source. The calls were made as follows, unless noted: active = hit-call score of the fitted dose curve at least 0.9, where 1 is the maximum; inconclusive = response in the unintended direction; inactive = score below 0.9.

Our source for the outcome and AC50 values is PubChem BioAssay (EPA / NIEHS).

The first assay in a line: CCTE_Shafer_MEA_dev_bursting_electrodes_number: CCTE's Neural Network Formation Assay for Number of Bursting Electrodes, Shafer Lab (AID 2284043).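 As to AC50: potency is for loss of bursting electrodes relative to DMSO.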 Summed up: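 Counted: electrodes with burst rate ≥1 per 2 min in each well. Cells: primary rat cortex, 1.5 x 10^5/well, on 16-electrode MEA wells. Exposure: DIV 0–12, compound renewed DIV 5 and 9. Recording days 5, 7, 9, 12; AUC vs DMSO baseline.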
As to `O=C1CCC(N2C(=O)c3ccccc3C2=O)C(=O)N1` (stereo not given), the compound was called inactive.

On to `CCC(C)(C)C(=O)O[C@H]1C[C@@H](C)C=C2C=C[C@H](C)[C@H](CC[C@@H]3C[C@@H](O)CC(=O)O3)[C@H]21`, for which the AC50 is 1060 nM (active).

Regarding `NC(=O)NO`, the compound was classed as inactive.

Take `COc1ccc(-n2nc(C(F)F)cc2-c2ccc(S(C)=O)cc2)cc1` (stereo not given): the AC50 is 10000 nM (active).

Turning to `CNCc1ccc(NC(=O)c2c[nH]c3c2C(=O)CCC3)cc1`, the AC50 was 1980 nM (active).

On to `Nc1nc2ncc(CNc3ccc(C(=O)N[C@@H](CCC(=O)O)C(=O)O)cc3)nc2c(=O)[nH]1`, for which the outcome was inactive.

On to `CC[C@H]1OC(=O)[C@H](C)[C@@H](O[C@H]2C[C@@](C)(OC)[C@@H](O)[C@H](C)O2)[C@H](C)[C@@H](O[C@@H]2O[C@H](C)C[C@H](N(C)C)[C@H]2O)[C@](C)(O)C[C@@H](C)C(=O)[C@H](C)[C@@H](O)[C@]1(C)O`, for which the call was inactive.

For the compound `CC[C@H](C)C(=O)O[C@H]1C[C@@H](C)C=C2C=C[C@H](C)[C@H](CC[C@@H]3C[C@@H](O)CC(=O)O3)[C@H]21`, the AC50 is 1910 nM (active).

Regarding `O=P(OC(CCl)CCl)(OC(CCl)CCl)OC(CCl)CCl`, the call was inactive.

On to `Cn1c(=O)c2c(ncn2C)n(C)c1=O`, for which the outcome was inactive.

The nature of the next assay: CCTE_Shafer_MEA_dev_per_burst_interspike_interval: CCTE's Neural Network Formation Assay for Burst Interspike Interval, Shafer Lab (AID 2284044; active = hit-call score of the fitted dose curve at least 0.9, where 1 is the maximum; inactive = score below 0.9;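 also: mean spike spacing inside bursts as AUC over recordings on days 5 7 9 12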;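 as to AC50: potency for a decrease of within-burst interspike interval below DMSO level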). In a few lines: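 Spontaneous activity of maturing rat cortical networks is recorded on DIV 5, 7, 9 and 12 under chronic compound exposure beginning at plating. Endpoint: burst interspike interval well-mean, collapsed into trapezoidal AUC and fitted in the negative direction relative to DMSO.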
For the compound `O=C1CCC(N2C(=O)c3ccccc3C2=O)C(=O)N1` (stereo not given), the result was inactive.

As to `CCC(C)(C)C(=O)O[C@H]1C[C@@H](C)C=C2C=C[C@H](C)[C@H](CC[C@@H]3C[C@@H](O)CC(=O)O3)[C@H]21`, the call was inactive.

Turning to `NC(=O)NO`, the outcome was inactive.

Regarding `COc1ccc(-n2nc(C(F)F)cc2-c2ccc(S(C)=O)cc2)cc1` (stereo not given), the result was inactive.

On to `CNCc1ccc(NC(=O)c2c[nH]c3c2C(=O)CCC3)cc1`, for which the compound was called inactive.

Consider `Nc1nc2ncc(CNc3ccc(C(=O)N[C@@H](CCC(=O)O)C(=O)O)cc3)nc2c(=O)[nH]1`, for which the compound was called inactive.

For `CC[C@H]1OC(=O)[C@H](C)[C@@H](O[C@H]2C[C@@](C)(OC)[C@@H](O)[C@H](C)O2)[C@H](C)[C@@H](O[C@@H]2O[C@H](C)C[C@H](N(C)C)[C@H]2O)[C@](C)(O)C[C@@H](C)C(=O)[C@H](C)[C@@H](O)[C@]1(C)O`, the outcome was inactive.

On to `CC[C@H](C)C(=O)O[C@H]1C[C@@H](C)C=C2C=C[C@H](C)[C@H](CC[C@@H]3C[C@@H](O)CC(=O)O3)[C@H]21`, for which the AC50 was 2900 nM (active).

Turning to `O=P(OC(CCl)CCl)(OC(CCl)CCl)OC(CCl)CCl`, the result was inactive.

For the compound `Cn1c(=O)c2c(ncn2C)n(C)c1=O`, the compound was called inactive.
